Source: the antibiotic and cytotoxicity screens of Wong et al. (2023)
Among all 39,000 compounds or so, about 1,500 (3.8%) were called active. This is one part of a sample in which actives are shown more often than they occur.

tested on: HSkMC (human skeletal muscle cells); assay: cytotoxicity call (relative viability < 0.9); details: 10 µM

Structure (SMILES) | cytotoxicity call
COc1ccc(NC(=O)Nc2ccc3c(c2)CC(=O)N([C@H](C)CO)C[C@H](C)[C@@H](CN(C)Cc2ccc(-c4ccccc4)cc2)O3)cc1 | active
COc1ccccc1C#Cc1ccc2c(c1)O[C@H](CN(C)Cc1cccnc1)[C@H](C)CN([C@@H](C)CO)S2(=O)=O | inactive
O=C(CCc1cn(CC(=O)N2CCC3(CC2)C(=O)NCN3c2ccccc2)nn1)NO | inactive
Cc1noc(C)c1NC(=O)N(C)C[C@@H]1Oc2ccc(NC(=O)Cn3cnnn3)cc2C(=O)N([C@@H](C)CO)C[C@@H]1C | inactive
CC(C)CC#Cc1ccc2c(c1)O[C@H](CN(C)C(=O)c1ccccn1)[C@@H](C)CN([C@H](C)CO)S2(=O)=O | inactive
CC(C)NC(=O)N(C)C[C@H]1Oc2ccc(NC(=O)NC3CCCCC3)cc2CC(=O)N([C@@H](C)CO)C[C@H]1C | inactive
COc1ccc(NC(=O)N2CCCCN3[C@H](COCCN(C)C)[C@H](c4ccc(C#Cc5ccccc5)cc4)[C@@H]3C2)cc1 | active
COc1cccc(S(=O)(=O)Nc2ccc3c(c2)[C@@H]2C[C@H](CC(=O)NCc4ccccc4F)O[C@H](CO)[C@@H]2O3)c1 | inactive
CNc1ncnc2c1ncn2[C@@H]1O[C@H](CO)[C@@H](O)[C@H]1O | inactive
COc1ccc(NC(=O)Nc2ccc3c(c2)C(=O)N([C@@H](C)CO)C[C@@H](C)[C@H](CN(C)C(=O)Nc2cccc4ccccc24)O3)cc1 | inactive
C[C@@H]1CN([C@H](C)CO)C(=O)c2ccccc2-c2ccccc2CO[C@@H]1CN(C)Cc1ccc(Oc2ccccc2)cc1 | inactive
C[C@H](CO)N1C[C@H](C)[C@@H](CN(C)C(=O)Nc2ccccc2)Oc2ccc(NC(=O)Nc3ccc(C(F)(F)F)cc3)cc2C1=O | inactive
COc1ccc2c3c([nH]c2c1)[C@H](CO)N(C[C@]13CN(C)C1)C(=O)CN1CCOCC1 | inactive
C[C@H]1CN([C@@H](C)CO)C(=O)Cc2cc(NC(=O)Nc3ccc(C(F)(F)F)cc3)ccc2O[C@H]1CN(C)Cc1ccc(C(F)(F)F)cc1 | active
COc1cc(Nc2c(C#N)cnc3cc(OCCCN4CCN(C)CC4)c(OC)cc23)c(Cl)cc1Cl | inactive
CC(C)NC(=O)Nc1cccc2c1O[C@H](CN(C)C(=O)Nc1ccc3c(c1)OCO3)[C@@H](C)CN([C@@H](C)CO)C2=O | inactive
COc1ccc(NC(=O)Nc2cccc3c2O[C@H](CN(C)Cc2ccc(-c4ccccc4)cc2)[C@H](C)CN([C@@H](C)CO)C3=O)cc1 | inactive
COc1ccc(CN(C)C[C@H]2Oc3ccc(NC(=O)Nc4ccc(C(F)(F)F)cc4)cc3CC(=O)N([C@@H](C)CO)C[C@@H]2C)cc1 | inactive
CC(C)CC#Cc1ccc2c(c1)O[C@H](CN(C)C(=O)c1ccncc1)[C@@H](C)CN([C@H](C)CO)S2(=O)=O | inactive
C[C@H]1CN([C@@H](C)CO)C(=O)Cc2cc(NS(=O)(=O)c3ccc(F)cc3)ccc2O[C@H]1CN(C)S(=O)(=O)c1cn(C)cn1 | inactive
COc1ccc(-c2cnc3c(c2)C(=O)N([C@@H](C)CO)C[C@@H](C)[C@@H](CN(C)C(=O)Cc2cccnc2)O3)cc1 | inactive
COc1ccc(NC(=O)Nc2ccc3c(c2)C(=O)N([C@@H](C)CO)C[C@H](C)[C@@H](CN(C)C(=O)c2ccccc2)OCCCC[C@H](C)O3)cc1 | inactive
COc1cc(/C=C/C(=O)NCCCNC(=O)/C=C/c2cc(OC)c(OC)c(OC)c2)cc(OC)c1OC | inactive

Structure (SMILES) | cytotoxicity call
CO/N=[N+](\[O-])NC(C)C | inactive
Cc1noc(C)c1NC(=O)Nc1ccc2c(c1)C(=O)N([C@@H](C)CO)C[C@@H](C)[C@@H](CN(C)Cc1ccc(Oc3ccccc3)cc1)O2 | inactive
O=C(NO)c1cccnc1 | inactive
CCOC(=O)/C=C/C(=O)N1CCC=CC1=O | active
C[C@H](CO)N1C[C@H](C)[C@H](CN(C)C(=O)Nc2cccc3ccccc23)Oc2ccc(NC(=O)Nc3ccc4c(c3)OCO4)cc2CC1=O | inactive
CCOC(=O)c1c(CN2CCN(Cc3ccccc3)CC2)n(-c2ccccc2)c2cc(Br)c(OC)cc12 | inactive
C[C@@H]1CN([C@H](C)CO)C(=O)c2cccc(NC(=O)Nc3ccc(C(F)(F)F)cc3)c2O[C@@H]1CN(C)Cc1ccc(Cl)c(Cl)c1 | active
C=CC[C@H](CC(=O)N(CCO)Cc1ccccc1)C(=O)N[C@H](COC(=O)[C@@H](CC=C)CC(=O)OC(C)(C)C)Cc1c[nH]c2ccccc12 | inactive
Cn1c(-c2ccccc2)c[nH]c1=S | inactive
C[C@@H]1CN([C@@H](C)CO)C(=O)Cc2cc(NC(=O)Nc3ccc(F)cc3)ccc2O[C@H]1CN(C)CC1CCCCC1 | inactive
C[C@@H]1CN([C@H](C)CO)C(=O)c2cc(NC(=O)Cc3ccccc3)ccc2O[C@@H](C)CCCCO[C@@H]1CN(C)S(=O)(=O)c1cccs1 | inactive
NC(=O)c1cccc(S(N)(=O)=O)c1 | inactive
C=CCOC(=O)[C@H]1[C@@H]2C(=O)O[C@@H](c3ccccc3)[C@@H](c3ccccc3)N2[C@@H](c2ccc(OCCOC(=O)[C@@H]3C[C@@H]4C(=O)N[C@@H](CCCCNC(C)=O)C(=O)N4[C@@H]3c3ccc(O)cc3)cc2)[C@]12C(=O)Nc1ccccc12 | inactive
O=C(C[C@H]1CC[C@@H]2[C@H](COC[C@H](O)CN2S(=O)(=O)c2ccc(Cl)cc2)O1)NCC1CCCCC1 | inactive
C[C@@H]1CCCCO[C@H](CN(C)S(=O)(=O)c2cccs2)[C@@H](C)CN([C@H](C)CO)C(=O)c2cc(NC(=O)Nc3ccc(C(F)(F)F)cc3)ccc2O1 | inactive
O=C(C[C@H]1CC[C@H]2[C@@H](COC[C@H](O)CN2S(=O)(=O)c2ccccc2)O1)NCCN1CCCCC1 | inactive
COc1ccc(S(=O)(=O)N(C)C[C@@H]2Oc3ccc(NC(=O)Nc4ccc(Cl)c(Cl)c4)cc3CC(=O)N([C@@H](C)CO)C[C@@H]2C)cc1Cl | active
C[C@@H]1CN([C@H](C)CO)C(=O)c2cc(NS(=O)(=O)c3ccc(Cl)cc3)ccc2O[C@@H](C)CCCCO[C@H]1CN(C)Cc1ccc(C(F)(F)F)cc1 | active
CC(C)NC(=O)N(C)C[C@@H]1OCc2cnnn2CCCC(=O)N([C@@H](C)CO)C[C@@H]1C | inactive
CCCCCCCCCCCCCCCCOCCCOP(=O)(O)CO[C@H](CO)Cn1ccc(N)nc1=O | inactive
C[C@@H]1CN([C@H](C)CO)C(=O)c2cccc(NS(=O)(=O)c3ccc(Cl)cc3)c2O[C@H]1CN(C)Cc1ccc(-c2ccccc2)cc1 | inactive
COc1ccccc1CNC(=O)C[C@H]1C[C@@H]2c3cc(NC(=O)c4cccnc4)ccc3O[C@@H]2[C@H](CO)O1 | inactive
O=C1CN(C(=O)c2ccccc2)C(=S)N1 | inactive

Structure (SMILES) | cytotoxicity call
O=C1CN(S(=O)(=O)Cc2ccccc2)C[C@@H]2[C@@H](c3ccc(C#Cc4ccc(F)cc4)cc3)[C@H](CO)N12 | inactive
C[C@@H]1CN([C@H](C)CO)C(=O)Cc2cc(NC(=O)Nc3ccc(C(F)(F)F)cc3)ccc2O[C@H]1CN(C)Cc1ccc2c(c1)OCO2 | inactive
C[C@@H]1CN([C@H](C)CO)C(=O)c2cc(NC(=O)Nc3ccc(C(F)(F)F)cc3)ccc2O[C@@H]1CN(C)S(=O)(=O)c1ccc(Cl)cc1 | active
C[C@@H]1CN([C@@H](C)CO)C(=O)Cc2cc(NC(=O)Nc3cccc4ccccc34)ccc2O[C@@H]1CN(C)Cc1ccncc1 | inactive
CO[C@@H]1CN(C)C(=O)c2cc(NC(=O)C3CCOCC3)ccc2OC[C@@H](C)N(Cc2cccnc2)C[C@@H]1C | inactive
CN1CCN(C)C2(CCN(C(=O)c3ccn[nH]3)CC2)C1=O | inactive
C[C@H]1CN([C@@H](C)CO)S(=O)(=O)c2ccc(C#CC3CCCC3)cc2O[C@H]1CN(C)C(=O)Cc1ccncc1 | inactive
Cc1noc(C)c1S(=O)(=O)Nc1ccc2c(c1)C(=O)N([C@@H](C)CO)C[C@H](C)[C@@H](CN(C)Cc1ccc(Cl)c(Cl)c1)OCCCC[C@H](C)O2 | inactive
C[C@H]1NC(=O)[C@H](Cc2ccccc2)NC(=O)[C@@]23C(=O)N[C@@H](Cc4ccccc4)[C@@H]2[C@H](C)[C@@]2(C)O[C@H]2[C@H]3/C=C/C/C=C\CNC1=O | inactive
C[C@@H]1CN([C@@H](C)CO)C(=O)Cc2cc(NS(C)(=O)=O)ccc2O[C@@H]1CN(C)Cc1ccc(C(F)(F)F)cc1 | inactive
OCc1ncc[nH]1 | inactive
O=C1C(=O)N(C[C@@H](O)COc2cccc3ccccc23)C(=O)C(=O)N1C[C@@H](O)COc1cccc2ccccc12 | inactive
COc1ccc(NC(=O)Nc2ccc3c(c2)C(=O)N([C@@H](C)CO)C[C@H](C)[C@H](CN(C)Cc2ccc(C(=O)O)cc2)OCCCC[C@@H](C)O3)cc1 | inactive
O=C(C[C@H]1C[C@H]2c3cc(NC(=O)Nc4ccccc4F)ccc3O[C@H]2[C@@H](CO)O1)NCc1ccc(Oc2ccccc2)cc1 | active
C[C@@H]1CN([C@H](C)CO)C(=O)c2cc(NC(=O)Cn3cnnn3)ccc2O[C@@H]1CN(C)C(=O)Nc1ccc(C(F)(F)F)cc1 | inactive
C[C@H]1CCCCO[C@H](CN(C)CC2CCCCC2)[C@@H](C)CN([C@@H](C)CO)C(=O)c2cc(NC(=O)Nc3cccc4ccccc34)ccc2O1 | active
COc1ccc2c3c(n(c2c1)C)[C@@H](CO)N(C[C@]13CCN(CC1)C(=O)c1ccccc1F)C(=O)Nc1ccccc1F | active
C[C@H]1CN([C@@H](C)CO)C(=O)Cc2cc(NS(=O)(=O)c3ccc(Cl)cc3)ccc2O[C@@H]1CN(C)Cc1ccc(-c2ccccc2)cc1 | inactive
C[C@H](CO)N1C[C@H](C)[C@H](CN(C)C)Oc2ccc(NC(=O)Cc3cn(C)c4ccccc34)cc2CC1=O | inactive
COc1ccc(CCN(C)CCCOc2ccc(S(=O)(=O)c3c(C(C)C)c4ccccc4n3C)cc2)cc1OC | active
CCOc1cc(C(C)(C)C)ccc1C1=N[C@@](C)(c2ccc(Cl)cc2)[C@@](C)(c2ccc(Cl)cc2)N1C(=O)N1CCN(CCCS(C)(=O)=O)CC1 | active
Cc1ccc(S(=O)(=O)Nc2ccc3c(c2)C(=O)N([C@H](C)CO)C[C@@H](C)[C@@H](CN(C)S(C)(=O)=O)OCCCC[C@H](C)O3)cc1 | inactive
C[C@@H]1CCCCO[C@@H](CN(C)S(=O)(=O)c2ccc(Cl)cc2)[C@H](C)CN([C@@H](C)CO)C(=O)c2cc(NC(=O)Nc3ccc(C(F)(F)F)cc3)ccc2O1 | inactive
